Data as given in PubChem BioAssay.
Active and inactive are the calls of the source.

Test: basal CRE-LacZ reporter activity in PC12 – cell-based, unstimulated, primary screen (AID 1145)
Conditions: no forskolin, luminescence, 4.5 h, higher = more signal, called active from +8 up or from −8 down

| Compound | z-score |
| --- | --- |
| CCN1C(=O)[C@@H]2[C@H]3C(=CC[C@@H]2C1=O)C1(OCCCO1)[C@H]1O[C@H]1[C@H]3O | 0.196 (inactive) |
| CCOC(=O)[C@H](Cc1ccccc1)NC(=O)CCC1CC(OC(=O)NCCc2ccc(F)cc2)CC2(CCCC(COC(=O)NCCc3ccccc3OC)O2)O1 (stereo partly specified) | 0.198 (inactive) |
| CCOC(=O)NN=C1C[C@@H](O)[C@@H](O)[C@@H]2[C@@H]3C(=O)N(c4cccc(Oc5ccccc5)c4)C(=O)[C@@H]3CC[C@H]12 | 0.523 (inactive) |
| CCCCC#C[C@@H]1C=C[C@H](Oc2ccc(C(=O)OC)cc2)[C@@H](COC(=O)OCC)O1 | 0.291 (inactive) |
| CCCNC(=O)OC[C@H]1O[C@H](CCON=C(C)CCN2CCc3nc(CC)c(CC)cc3C2)C=C[C@@H]1Oc1ccc(OC)cc1 | 10.3 (active) |
| CCC1=NOC(CCC2CC(OC(=O)NCc3cccc4c3OCO4)CC3(CCCC(COC(=O)NCCc4ccccc4OC)O3)O2)C1 (stereo unspecified) | 1.46 (inactive) |
| CO[C@@H]1COC(=O)CC=C[C@H](C)[C@H](OC)COC(=O)[C@H](C)NC(=O)CC=C[C@H]1C | 0.159 (inactive) |
| C#CCCCON=C1C[C@@H](O)[C@@H](O)[C@@H]2[C@@H]3C(=O)N(C(C)(C)C)C(=O)[C@@H]3CC[C@H]12 | 0.608 (inactive) |
| CCOC(=O)[C@H](Cc1ccccc1)NC(=O)CCC1CC(OC(=O)NCc2ccc3c(c2)OCO3)CC2(CCCC(COC(=O)NCCC(C)C)O2)O1 (stereo partly specified) | -0.254 (inactive) |
| COC(=O)CC=C[C@@H](C)[C@@H](C=NO[C@H](C)c1cn([C@H](CO)Cc2ccccc2)nn1)NS(=O)(=O)c1ccc(C)cc1 | 1.98 (inactive) |
| CCN1C(=O)[C@H]2[C@H]3[C@H](O)[C@H](O)CC(=O)[C@@H]3CC[C@H]2C1=O | -0.293 (inactive) |
| CCO[C@H](c1cc(OC)cc([N+](=O)[O-])c1OC)[C@H](C)C=CCC(=O)OC | -0.0684 (inactive) |
| COC(=O)[C@H](C)NC(=O)CCC1CC(OC(=O)NCCc2ccc(F)cc2)CC2(CCCC(COC(=O)NCc3cccc(C(F)(F)F)c3)O2)O1 (stereo partly specified) | 0.0178 (inactive) |
| CCOC(=O)[C@H](CC(C)C)NC(=O)CCC1CC(OC(=O)NCc2ccc3c(c2)OCO3)CC2(CCCC(COC(=O)NCc3cccc(C(F)(F)F)c3)O2)O1 (stereo partly specified) | 0.11 (inactive) |
| COC(=O)[C@H](C)NC(=O)CCC1CC(OC(=O)NCc2ccc3c(c2)OCO3)CC2(CCCC(COC(=O)NCc3cccc(C(F)(F)F)c3)O2)O1 (stereo partly specified) | -0.794 (inactive) |
| C[C@@H](c1ccccc1)N1C(=O)[C@H]2[C@H]3[C@H](O)[C@H](O)CC(=NO[C@@H]4O[C@H](CO)[C@@H](O)[C@H](O)[C@H]4O)[C@H]3CC[C@H]2C1=O | -0.294 (inactive) |
| CCc1cc2c(nc1CC)CCN(CCC(C)=NO[C@H](C)c1cn([C@H](CO)Cc3ccccc3)nn1)C2 | 2.4 (inactive) |
| O=C1C[C@@H](O)[C@@H](O)[C@@H]2[C@@H]3C(=O)N(Cc4ccccc4)C(=O)[C@@H]3CC[C@@H]12 | 1.06 (inactive) |
| COc1ccc(O[C@H]2C=C[C@@H](c3ccccc3)O[C@@H]2CON=CC[C@@H]2C=C[C@H](OC(C)=O)[C@@H](COC(C)=O)O2)cc1 | 1.15 (inactive) |
| Cc1ccc(S(=O)(=O)n2c3ccccc3c3nnc(C(=O)c4ccccc4)nc32)cc1 | 1.38 (inactive) |
| CCCNC(=O)OC[C@H]1O[C@H](CCON=C(C)CCC(=O)OC[C@H]2O[C@H](c3ccccc3)C=C[C@@H]2Oc2ccc(OC)cc2)C=C[C@@H]1Oc1ccc(OC)cc1 | -0.478 (inactive) |
| COC(=O)CC=C[C@@H](C)[C@H](OCc1cccc(-c2ccccc2)c1)C1CCCCC1 | 0.68 (inactive) |
| O=C(NN=C1C[C@@H](O)[C@@H](O)[C@@H]2[C@@H]3C(=O)N(Cc4ccccc4)C(=O)[C@@H]3CC[C@@H]12)OCc1ccccc1 | 0.248 (inactive) |
| COc1ccc(COC(=O)NN=C2C[C@@H](O)[C@@H](O)[C@@H]3[C@@H]4C(=O)N(Cc5ccccc5)C(=O)[C@@H]4CC[C@H]23)cc1 | 0.702 (inactive) |
| COc1ccc(O[C@H]2C=C[C@@H](c3ccccc3)O[C@@H]2CON=C(C)CCC(=O)OC[C@H]2O[C@H](c3ccccc3)C=C[C@@H]2Oc2ccc(OC)cc2)cc1 | -0.887 (inactive) |
| CCCNC(=O)OC[C@H]1O[C@H](CCON=Cc2ccc(C(=O)N3[C@H](c4ccc(C)cc4)[C@@H](C)CC[C@H]3C(=O)OC)cc2)C=C[C@@H]1Oc1ccc(OC)cc1 | 2.55 (inactive) |
